Consider 1 sequence from article PMC7862700, “An all-to-all approach to the identification of sequence-specific readers for epigenetic DNA modifications on cytosine”.

Holding throughout (assay): DAPPL (digital affinity profiling via proximity ligation, sequencing); 10 mM Tris-HCl pH 7.5, 50 mM NaCl, 1 mM DTT, 4% glycerol, room temperature, 30 min; GST-TFs on glutathione beads, 16-mer random dsDNA library, 0.1% formaldehyde crosslink after washing; high values mean tight binding
One assay concerns the target T1, FLI1 (Homo sapiens, UniProt Q01543 1-452).
T1 sequence: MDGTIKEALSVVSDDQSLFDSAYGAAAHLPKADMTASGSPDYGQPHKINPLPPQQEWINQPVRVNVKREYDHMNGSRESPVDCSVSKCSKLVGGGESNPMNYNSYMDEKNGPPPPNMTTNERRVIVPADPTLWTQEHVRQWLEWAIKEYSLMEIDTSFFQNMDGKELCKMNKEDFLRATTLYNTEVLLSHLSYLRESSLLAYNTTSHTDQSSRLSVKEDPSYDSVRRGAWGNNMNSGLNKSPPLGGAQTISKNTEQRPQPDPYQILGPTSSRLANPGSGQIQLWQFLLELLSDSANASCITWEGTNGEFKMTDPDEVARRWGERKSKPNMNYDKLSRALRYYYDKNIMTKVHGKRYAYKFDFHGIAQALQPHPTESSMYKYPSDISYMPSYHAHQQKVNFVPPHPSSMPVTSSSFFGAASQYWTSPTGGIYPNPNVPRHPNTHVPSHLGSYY
The note with it: protein: recombinant; tags: N-terminal GST; dsDNA, one strand shown. The essentials:
(§1)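 Pools of DNA-barcoded human transcription factors, expressed in yeast as GST fusions on glutathione beads and combined with a tag-only sample, were incubated with 200 nmole of a 16-mer random double-stranded DNA library. Incubation took 30 min at room temperature in Tris/NaCl/DTT/glycerol buffer and was followed by washing, 0.1% formaldehyde crosslinking, proximity ligation (BsaI/T4 ligase, 1 h, 37 °C), PCR amplification and sequencing on an Illumina NextSeq500. Binding signal is the ratio of a hexamer's read frequency for a factor to its frequency for the tag-only sample.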

The target of the next assay is T2, ELK1 (Homo sapiens, UniProt P19419 1-428).
T2 sequence: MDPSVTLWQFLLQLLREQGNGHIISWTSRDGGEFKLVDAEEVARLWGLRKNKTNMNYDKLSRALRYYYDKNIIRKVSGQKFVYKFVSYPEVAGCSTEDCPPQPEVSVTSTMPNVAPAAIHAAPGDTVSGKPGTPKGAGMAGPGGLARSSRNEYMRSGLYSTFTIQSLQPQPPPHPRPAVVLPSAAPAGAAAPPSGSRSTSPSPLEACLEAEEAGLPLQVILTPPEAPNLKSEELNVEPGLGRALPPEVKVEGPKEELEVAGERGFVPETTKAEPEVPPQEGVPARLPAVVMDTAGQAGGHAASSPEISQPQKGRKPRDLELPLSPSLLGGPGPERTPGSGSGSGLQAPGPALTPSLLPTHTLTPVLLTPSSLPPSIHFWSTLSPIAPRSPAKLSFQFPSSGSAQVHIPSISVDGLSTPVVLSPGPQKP
The note with it: protein: recombinant; tags: N-terminal GST; dsDNA, one strand shown. The essentials:
as §1

The target in another assay is T3, GABPA (Homo sapiens, UniProt Q06546 1-454).
T3 sequence: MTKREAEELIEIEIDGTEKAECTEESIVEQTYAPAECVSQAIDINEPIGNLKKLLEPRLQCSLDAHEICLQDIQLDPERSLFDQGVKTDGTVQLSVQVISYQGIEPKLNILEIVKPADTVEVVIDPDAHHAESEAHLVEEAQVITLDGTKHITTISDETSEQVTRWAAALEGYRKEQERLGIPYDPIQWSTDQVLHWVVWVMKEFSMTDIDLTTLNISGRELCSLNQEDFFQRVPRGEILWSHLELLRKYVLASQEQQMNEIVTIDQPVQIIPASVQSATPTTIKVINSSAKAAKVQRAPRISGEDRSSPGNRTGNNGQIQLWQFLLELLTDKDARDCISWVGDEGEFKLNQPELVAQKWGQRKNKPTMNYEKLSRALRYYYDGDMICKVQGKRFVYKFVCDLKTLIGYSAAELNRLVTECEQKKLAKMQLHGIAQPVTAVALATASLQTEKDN
The conditions noted are these: protein: recombinant; tags: N-terminal GST; dsDNA, one strand shown. In short, it runs like this: as §1

The next assay deals with T4, ERG (Homo sapiens, UniProt P11308 1-479).
T4 sequence: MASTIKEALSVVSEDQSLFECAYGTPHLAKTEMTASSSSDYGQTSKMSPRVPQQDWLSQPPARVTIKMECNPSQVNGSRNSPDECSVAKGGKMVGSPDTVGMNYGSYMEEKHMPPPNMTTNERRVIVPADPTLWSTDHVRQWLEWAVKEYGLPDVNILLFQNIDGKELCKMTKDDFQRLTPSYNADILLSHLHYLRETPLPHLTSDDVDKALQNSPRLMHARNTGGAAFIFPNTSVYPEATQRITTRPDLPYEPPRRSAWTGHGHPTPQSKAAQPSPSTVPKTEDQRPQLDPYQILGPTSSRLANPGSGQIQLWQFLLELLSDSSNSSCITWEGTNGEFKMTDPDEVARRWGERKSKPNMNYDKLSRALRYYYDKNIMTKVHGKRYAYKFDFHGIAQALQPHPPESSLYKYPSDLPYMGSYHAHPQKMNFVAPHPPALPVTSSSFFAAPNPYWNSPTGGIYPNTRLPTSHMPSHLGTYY
The note with it: protein: recombinant; tags: N-terminal GST; dsDNA, one strand shown. The essentials:
as §1

Another assay deals with ELF1 (Homo sapiens, UniProt P32519 1-619). The conditions noted are these: protein: recombinant; tags: N-terminal GST; dsDNA, one strand shown. In short, it runs like this: as §1
ELF1, sequence (P32519 whole entry): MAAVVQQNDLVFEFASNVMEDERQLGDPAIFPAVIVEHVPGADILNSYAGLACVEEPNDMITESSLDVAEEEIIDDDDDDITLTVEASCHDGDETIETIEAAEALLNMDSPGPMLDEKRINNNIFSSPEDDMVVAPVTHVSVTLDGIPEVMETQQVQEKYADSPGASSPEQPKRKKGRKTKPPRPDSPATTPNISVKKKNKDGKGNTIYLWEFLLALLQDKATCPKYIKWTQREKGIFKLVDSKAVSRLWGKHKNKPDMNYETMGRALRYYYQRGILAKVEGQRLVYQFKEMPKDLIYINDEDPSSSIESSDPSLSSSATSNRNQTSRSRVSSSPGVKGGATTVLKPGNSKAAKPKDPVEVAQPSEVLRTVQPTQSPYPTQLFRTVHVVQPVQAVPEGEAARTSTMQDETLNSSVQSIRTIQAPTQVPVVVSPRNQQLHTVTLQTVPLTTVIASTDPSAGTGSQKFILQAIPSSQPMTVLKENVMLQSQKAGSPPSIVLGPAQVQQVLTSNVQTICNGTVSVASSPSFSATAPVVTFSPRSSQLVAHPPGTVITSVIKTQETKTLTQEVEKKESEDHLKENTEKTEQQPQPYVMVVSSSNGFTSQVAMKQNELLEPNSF
For a further assay, the target named is T5, EHF (Homo sapiens, UniProt Q9NZC4 1-300).
T5 sequence: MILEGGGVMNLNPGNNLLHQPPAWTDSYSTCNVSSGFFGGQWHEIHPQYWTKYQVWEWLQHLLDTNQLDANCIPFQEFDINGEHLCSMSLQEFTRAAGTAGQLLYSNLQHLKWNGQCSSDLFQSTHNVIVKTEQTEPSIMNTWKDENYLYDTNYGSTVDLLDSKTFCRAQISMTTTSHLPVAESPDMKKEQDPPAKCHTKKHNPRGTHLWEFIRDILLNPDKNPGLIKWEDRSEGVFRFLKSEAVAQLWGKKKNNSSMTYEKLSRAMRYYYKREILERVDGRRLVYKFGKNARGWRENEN
The conditions noted are these: protein: recombinant; tags: N-terminal GST; dsDNA, one strand shown. In short, it runs like this: as §1

A further assay addresses SPIB (Homo sapiens, UniProt Q01892 1-262). The conditions noted are these: protein: recombinant; tags: N-terminal GST; dsDNA, one strand shown. The essentials:
as §1

A further assay addresses T6, ELK3 (Homo sapiens, UniProt P41970 1-407).
T6 sequence: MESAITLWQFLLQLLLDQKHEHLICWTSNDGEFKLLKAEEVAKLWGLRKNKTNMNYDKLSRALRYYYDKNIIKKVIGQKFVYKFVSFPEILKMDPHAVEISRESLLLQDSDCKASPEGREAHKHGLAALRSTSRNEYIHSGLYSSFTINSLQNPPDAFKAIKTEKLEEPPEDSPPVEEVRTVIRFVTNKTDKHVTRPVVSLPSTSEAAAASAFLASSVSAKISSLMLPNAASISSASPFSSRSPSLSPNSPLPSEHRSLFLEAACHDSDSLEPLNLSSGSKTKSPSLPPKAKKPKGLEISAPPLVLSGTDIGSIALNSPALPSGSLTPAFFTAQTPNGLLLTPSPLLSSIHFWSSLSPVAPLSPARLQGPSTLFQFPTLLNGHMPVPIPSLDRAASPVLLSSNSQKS
The conditions noted are these: protein: recombinant; tags: N-terminal GST; dsDNA, one strand shown. The essentials: as §1

Another assay has as its target T7, FEV (Homo sapiens, UniProt Q99581 1-238).
T7 sequence: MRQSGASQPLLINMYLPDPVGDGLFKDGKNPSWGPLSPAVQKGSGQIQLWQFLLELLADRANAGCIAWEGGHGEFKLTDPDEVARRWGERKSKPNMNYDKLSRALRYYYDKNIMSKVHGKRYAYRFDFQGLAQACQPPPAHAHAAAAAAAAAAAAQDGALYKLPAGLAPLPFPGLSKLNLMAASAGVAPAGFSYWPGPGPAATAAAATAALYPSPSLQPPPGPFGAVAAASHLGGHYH
The note with it: protein: recombinant; tags: N-terminal GST; dsDNA, one strand shown. The essentials: as §1

In another assay the target is ETV5 (Homo sapiens, UniProt P41161 1-510). The conditions noted are these: protein: recombinant; tags: N-terminal GST; dsDNA, one strand shown. In short, it runs like this: as §1
ETV5, sequence (P41161 whole entry): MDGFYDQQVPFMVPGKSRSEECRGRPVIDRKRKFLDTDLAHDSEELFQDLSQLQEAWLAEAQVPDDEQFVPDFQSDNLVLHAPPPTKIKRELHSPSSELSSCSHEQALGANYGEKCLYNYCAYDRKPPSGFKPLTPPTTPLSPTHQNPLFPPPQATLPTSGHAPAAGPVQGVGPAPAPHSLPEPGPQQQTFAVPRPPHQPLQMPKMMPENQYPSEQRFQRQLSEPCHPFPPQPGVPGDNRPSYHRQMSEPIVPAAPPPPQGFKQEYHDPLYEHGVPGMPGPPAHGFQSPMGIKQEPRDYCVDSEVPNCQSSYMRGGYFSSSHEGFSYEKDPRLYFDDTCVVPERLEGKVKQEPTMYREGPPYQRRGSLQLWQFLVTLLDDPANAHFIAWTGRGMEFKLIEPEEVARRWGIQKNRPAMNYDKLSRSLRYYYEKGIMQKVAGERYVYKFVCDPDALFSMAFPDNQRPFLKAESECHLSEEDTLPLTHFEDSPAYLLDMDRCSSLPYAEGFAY
The next assay addresses HSF1 (Homo sapiens, UniProt Q00613 1-529). The conditions noted are these: protein: recombinant; tags: N-terminal GST; chain copies: 3; dsDNA, one strand shown. In short, it runs like this:
as §1

Another assay addresses T8, SPIC (Homo sapiens, UniProt Q8N5J4 1-248).
T8 sequence: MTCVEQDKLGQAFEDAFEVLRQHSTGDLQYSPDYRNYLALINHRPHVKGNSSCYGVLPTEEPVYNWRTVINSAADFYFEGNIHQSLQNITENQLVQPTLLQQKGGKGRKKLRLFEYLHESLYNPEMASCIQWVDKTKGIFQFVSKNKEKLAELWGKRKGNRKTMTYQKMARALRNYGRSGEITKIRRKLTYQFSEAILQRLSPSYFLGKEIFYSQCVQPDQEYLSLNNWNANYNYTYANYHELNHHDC
The note with it: protein: recombinant; tags: N-terminal GST; dsDNA, one strand shown. The essentials:
as §1

Another assay deals with ELF4 (Homo sapiens, UniProt Q99607 1-663). The note with it: protein: recombinant; tags: N-terminal GST; dsDNA, one strand shown. In short, it runs like this: as §1
ELF4, sequence (Q99607 whole entry): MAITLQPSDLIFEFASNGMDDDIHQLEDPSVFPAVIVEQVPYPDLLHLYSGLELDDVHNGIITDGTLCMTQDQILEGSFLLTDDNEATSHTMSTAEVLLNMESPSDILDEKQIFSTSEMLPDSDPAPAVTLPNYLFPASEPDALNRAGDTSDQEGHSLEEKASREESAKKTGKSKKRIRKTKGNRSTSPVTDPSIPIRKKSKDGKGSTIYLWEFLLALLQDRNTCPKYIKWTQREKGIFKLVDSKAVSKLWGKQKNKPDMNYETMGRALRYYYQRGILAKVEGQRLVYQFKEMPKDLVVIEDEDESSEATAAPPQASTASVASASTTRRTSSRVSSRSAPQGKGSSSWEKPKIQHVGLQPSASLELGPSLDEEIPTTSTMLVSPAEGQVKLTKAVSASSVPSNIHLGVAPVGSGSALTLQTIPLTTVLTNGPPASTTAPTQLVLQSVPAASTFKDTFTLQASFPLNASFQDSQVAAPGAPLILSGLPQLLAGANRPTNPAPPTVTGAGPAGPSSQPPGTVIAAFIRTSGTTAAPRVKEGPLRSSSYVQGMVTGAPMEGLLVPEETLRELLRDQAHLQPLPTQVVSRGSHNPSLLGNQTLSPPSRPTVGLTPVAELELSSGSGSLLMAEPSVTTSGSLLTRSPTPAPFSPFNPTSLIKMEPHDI
The next assay deals with T9, ELK4 (Homo sapiens, UniProt P28324-2 1-405).
T9 sequence: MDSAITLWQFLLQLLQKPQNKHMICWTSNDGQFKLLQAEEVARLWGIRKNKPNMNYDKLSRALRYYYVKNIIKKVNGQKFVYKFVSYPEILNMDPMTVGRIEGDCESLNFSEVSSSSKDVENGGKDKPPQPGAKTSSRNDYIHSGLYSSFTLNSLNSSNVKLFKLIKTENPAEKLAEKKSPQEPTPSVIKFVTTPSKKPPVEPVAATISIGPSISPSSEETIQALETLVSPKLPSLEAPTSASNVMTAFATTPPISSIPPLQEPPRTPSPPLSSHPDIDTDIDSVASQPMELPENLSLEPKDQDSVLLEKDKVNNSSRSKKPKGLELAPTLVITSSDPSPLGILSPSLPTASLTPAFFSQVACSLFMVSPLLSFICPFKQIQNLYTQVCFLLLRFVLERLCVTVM
The conditions noted are these: protein: recombinant; tags: N-terminal GST; dsDNA, one strand shown. The essentials:
as §1

The target of a further assay is T10, ETV2 (Homo sapiens, UniProt O00321 1-342).
T10 sequence: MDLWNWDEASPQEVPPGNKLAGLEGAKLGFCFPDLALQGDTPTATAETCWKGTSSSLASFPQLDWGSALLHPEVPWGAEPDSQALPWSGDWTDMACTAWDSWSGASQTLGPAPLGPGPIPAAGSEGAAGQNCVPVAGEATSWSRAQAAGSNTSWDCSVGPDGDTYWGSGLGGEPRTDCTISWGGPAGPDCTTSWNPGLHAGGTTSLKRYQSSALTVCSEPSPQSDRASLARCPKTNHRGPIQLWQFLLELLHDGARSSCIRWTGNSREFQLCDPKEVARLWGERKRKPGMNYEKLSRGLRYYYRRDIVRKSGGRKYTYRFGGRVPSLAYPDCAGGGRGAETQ
The conditions noted are these: protein: recombinant; tags: N-terminal GST; dsDNA, one strand shown. The essentials:
as §1

Another assay deals with T11, ELF3 (Homo sapiens, UniProt P78545 1-371).
T11 sequence: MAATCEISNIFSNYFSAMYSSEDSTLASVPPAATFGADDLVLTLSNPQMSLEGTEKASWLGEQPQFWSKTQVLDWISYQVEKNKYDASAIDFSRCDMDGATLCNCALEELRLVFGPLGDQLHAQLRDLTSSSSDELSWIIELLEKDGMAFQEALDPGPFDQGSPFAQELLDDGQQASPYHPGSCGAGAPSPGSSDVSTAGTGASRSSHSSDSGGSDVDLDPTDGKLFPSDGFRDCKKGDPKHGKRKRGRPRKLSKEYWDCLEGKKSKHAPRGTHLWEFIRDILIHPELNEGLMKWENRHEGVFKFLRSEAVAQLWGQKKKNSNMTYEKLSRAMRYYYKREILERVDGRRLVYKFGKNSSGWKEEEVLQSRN
The note with it: protein: recombinant; tags: N-terminal GST; dsDNA, one strand shown. In short, it runs like this:
as §1

The next assay has as its target CRX (Homo sapiens, UniProt O43186 1-299). The note with it: protein: recombinant; tags: N-terminal GST; dsDNA, one strand shown. In short, it runs like this: as §1
A further assay has as its target ETV1 (Homo sapiens, UniProt P50549 1-477). The note with it: protein: recombinant; tags: N-terminal GST; dsDNA, one strand shown. In short, it runs like this:
as §1

HSF1, sequence (Q00613 whole entry): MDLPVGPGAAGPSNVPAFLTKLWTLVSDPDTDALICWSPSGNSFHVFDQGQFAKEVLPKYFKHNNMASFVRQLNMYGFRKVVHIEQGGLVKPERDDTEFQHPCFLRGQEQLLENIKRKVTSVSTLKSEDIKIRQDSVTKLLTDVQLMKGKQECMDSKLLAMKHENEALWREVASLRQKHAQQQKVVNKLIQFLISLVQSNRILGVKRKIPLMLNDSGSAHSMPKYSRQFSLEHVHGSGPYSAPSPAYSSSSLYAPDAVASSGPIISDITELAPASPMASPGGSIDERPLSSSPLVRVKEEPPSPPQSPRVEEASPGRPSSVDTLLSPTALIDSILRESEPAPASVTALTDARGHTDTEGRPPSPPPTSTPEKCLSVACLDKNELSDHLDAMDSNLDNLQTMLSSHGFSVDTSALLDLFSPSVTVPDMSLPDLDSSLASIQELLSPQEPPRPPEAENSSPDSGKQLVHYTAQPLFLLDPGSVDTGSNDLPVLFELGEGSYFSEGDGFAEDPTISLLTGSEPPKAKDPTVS
CRX, sequence (O43186 whole entry): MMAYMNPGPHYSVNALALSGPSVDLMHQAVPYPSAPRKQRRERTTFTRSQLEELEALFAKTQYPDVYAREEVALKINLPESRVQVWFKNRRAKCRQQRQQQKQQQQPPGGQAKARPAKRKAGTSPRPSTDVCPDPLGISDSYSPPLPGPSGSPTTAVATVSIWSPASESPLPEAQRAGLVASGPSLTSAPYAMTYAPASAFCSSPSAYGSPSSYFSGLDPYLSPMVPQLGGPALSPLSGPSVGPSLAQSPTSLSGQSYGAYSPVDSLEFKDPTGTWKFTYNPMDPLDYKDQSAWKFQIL
SPIB, sequence (Q01892 whole entry): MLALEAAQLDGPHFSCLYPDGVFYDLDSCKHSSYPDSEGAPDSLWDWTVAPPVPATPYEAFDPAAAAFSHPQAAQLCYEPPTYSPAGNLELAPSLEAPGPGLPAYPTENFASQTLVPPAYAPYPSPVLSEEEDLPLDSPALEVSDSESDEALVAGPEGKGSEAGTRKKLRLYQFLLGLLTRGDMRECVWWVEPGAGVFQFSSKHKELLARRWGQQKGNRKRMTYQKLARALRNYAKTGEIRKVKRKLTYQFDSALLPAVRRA
ETV1, sequence (P50549 whole entry): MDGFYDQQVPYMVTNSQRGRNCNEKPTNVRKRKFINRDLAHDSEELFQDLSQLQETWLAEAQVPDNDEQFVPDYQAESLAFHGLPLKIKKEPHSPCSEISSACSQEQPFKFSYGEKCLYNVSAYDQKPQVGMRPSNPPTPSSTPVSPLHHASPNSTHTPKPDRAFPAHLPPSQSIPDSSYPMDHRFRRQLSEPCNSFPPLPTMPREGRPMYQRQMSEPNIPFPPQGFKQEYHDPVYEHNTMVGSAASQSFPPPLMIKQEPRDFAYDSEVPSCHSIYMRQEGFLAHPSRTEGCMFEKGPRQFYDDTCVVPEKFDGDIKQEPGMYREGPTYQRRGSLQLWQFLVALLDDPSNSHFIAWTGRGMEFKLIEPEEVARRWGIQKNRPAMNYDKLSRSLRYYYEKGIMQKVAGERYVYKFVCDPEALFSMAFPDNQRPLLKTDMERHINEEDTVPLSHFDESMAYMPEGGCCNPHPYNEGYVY

GATATT: the binding signal was 1.11 fold enrichment (6-mer frequency, TF over GST control) in the assay with FLI1; 1.17 fold enrichment (6-mer frequency, TF over GST control) with ELK1; 1.06 fold enrichment (6-mer frequency, TF over GST control) with GABPA; 1.12 fold enrichment (6-mer frequency, TF over GST control) in the assay with ERG; 1.13 fold enrichment (6-mer frequency, TF over GST control) with ELF1; 1.12 fold enrichment (6-mer frequency, TF over GST control) in the assay with EHF. Also, the binding signal in the assay with SPIB is 1.13 fold enrichment (6-mer frequency, TF over GST control); with ELK3, 1 fold enrichment (6-mer frequency, TF over GST control); with FEV, 1.04 fold enrichment (6-mer frequency, TF over GST control); in the assay with ETV5, 1.14 fold enrichment (6-mer frequency, TF over GST control); in the assay with HSF1 it was 1.18 fold enrichment (6-mer frequency, TF over GST control); with SPIC, 1.12 fold enrichment (6-mer frequency, TF over GST control). Further, the binding signal with ELF4 was 1.12 fold enrichment (6-mer frequency, TF over GST control); with ELK4, 1.15 fold enrichment (6-mer frequency, TF over GST control); with ETV2, 1.24 fold enrichment (6-mer frequency, TF over GST control); with ELF3 it was 1.07 fold enrichment (6-mer frequency, TF over GST control); in the assay with CRX, 1.31 fold enrichment (6-mer frequency, TF over GST control); in the assay with ETV1, 1.1 fold enrichment (6-mer frequency, TF over GST control).
